This note sets out measurements from PubChem BioAssay (Tox21).

The nature of experiment [1]: qHTS assay to test for compound auto fluorescence at 535 nm (green) in HEK293 cells (AID 720680). Note: % is set by controls: 0 for no effect and ±100 for the full control effect.
A short description of experiment [2]: qHTS assay to test for compound auto fluorescence at 460 nm (blue) in HEK293 cell free culture (AID 720681). Note: potency is the fitted concentration of half-maximal effect. The method in brief:
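Blue fluorescence (Ex 405/Em 460 nm, triamterene-equivalent) was read immediately after pin transfer of compound or DMSO into medium (DMEM, 10% FBS) without cells.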

Experiment [3] can be described thus: qHTS assay to test for compound auto fluorescence at 535 nm (green) in HEK293 cell free culture (AID 720682). Note: % is set by controls: 0 for no effect and ±100 for the full control effect. The method in brief: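 Steps: dispense DMEM/10% FBS into empty wells; pin in compound or DMSO; measure fluorescence at 485/535 nm. Values are fluorescein equivalents.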
In general terms: qHTS replaces the single test concentration by a dilution series.

Experiment [4] can be described thus: qHTS assay to test for compound auto fluorescence at 590 nm (red) in HEK293 cell free culture (AID 720683). Note: % is set by controls: 0 for no effect and ±100 for the full control effect. A digest of the protocol:
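Red-channel autofluorescence of compounds in culture medium (DMEM, 10% FBS), no cells, measured at 540/590 nm. Rose Bengal sodium is the reference fluorophore for equivalence.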

A short description of experiment [5]: qHTS assay to test for compound auto fluorescence at 590 nm (red) in HepG2 cell free culture (AID 720684). Note: % is set by controls: 0 for no effect and ±100 for the full control effect. The method in brief:
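No cells present: MEM + 10% FBS only. Compound pinned in, red label read (540/590 nm). Activity = fluorescence equivalent to Rose Bengal sodium.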

Experiment [6] is described as follows: qHTS assay to test for compound auto fluorescence at 460 nm (blue) in HepG2 cell free culture (AID 720685). Note: potency is the fitted concentration of half-maximal effect. A digest of the protocol:
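Cell-free plates of MEM plus 10% FBS received 23 nL compound or DMSO vehicle; blue-channel (405/460 nm) intensity scored against triamterene as reference fluorophore.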

A short description of experiment [7]: qHTS assay to test for compound auto fluorescence at 535 nm (green) in HepG2 cell free culture (AID 720686). Note: % is set by controls: 0 for no effect and ±100 for the full control effect.
Experiment [8] is described as follows: qHTS assay to test for compound auto fluorescence at 460 nm (blue) in HepG2 cells (AID 720687). Note: potency is the fitted concentration of half-maximal effect. The method in brief:
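Blue-channel autofluorescence (Ex/Em 405/460 nm, triamterene-equivalent) was measured after 1 hr compound exposure at 37 C, 5% CO2. Cells were HepG2, plated overnight at 37 C in MEM plus 10% FBS.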

A short description of experiment [9]: qHTS assay to identify small molecule antagonists of the glucocorticoid receptor (GR) signaling pathway - cell viability counter screen (AID 720693). Note: nearly all actives have a fitted effect of over 55% in size. Note: potency is the fitted concentration of half-maximal effect.
A short description of experiment [10]: qHTS assay for identifying genotoxic compounds that show differential cytotoxicity against isogenic chicken DT40 cell lines with known DNA damage response pathways - wild type cell line (AID 743012). Note: nearly all actives have a fitted effect of over 60% in size. Note: potency is the fitted concentration of half-maximal effect. A digest of the protocol:
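Cytotoxicity in repair-proficient parental chicken DT40 cells serves as the comparator for Rad54/Ku70- and Rev3-deficient lines. Cells were exposed to compounds for 40 h at 37 C/5% CO2, and ATP-based luminescence (CellTiter-Glo) measured viability.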

Experiment [11] in a line: qHTS assay for identifying genotoxic compounds that show differential cytotoxicity against isogenic chicken DT40 cell lines with known DNA damage response pathways - Rev3 mutant cell line (AID 743014). Note: nearly all actives have a fitted effect of over 55% in size. Note: potency is the fitted concentration of half-maximal effect.
Experiment [12] can be described thus: qHTS assay for identifying genotoxic compounds that show differential cytotoxicity against isogenic chicken DT40 cell lines with known DNA damage response pathways - Rad54/Ku70 mutant cell line (AID 743015). Note: nearly all actives have a fitted effect of over 60% in size. Note: potency is the fitted concentration of half-maximal effect.
Experiment [13] in a line: qHTS assay to identify small molecule antagonists of the androgen receptor (AR) signaling pathway - cell viability counter screen (AID 743033; note: nearly all actives have a fitted effect of over 45% in size; note: potency is the fitted concentration of half-maximal effect).
Experiment [14] can be described thus: qHTS assay to identify small molecule antagonists of the androgen receptor (AR) signaling pathway using the MDA cell line - cell viability counter screen (AID 743041; note: nearly all actives have a fitted effect of over 45% in size; note: potency is the fitted concentration of half-maximal effect). The method in brief:
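Using the breast carcinoma line MDA-kb2 AR-luc, test chemicals were co-incubated with R1881 for 16 h; CellTiter-Fluor reagent, added at 15.5 h, provided a fluorescence measure of live cells.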

In experiment [15] the target is Androgen receptor (Homo sapiens) (UniProt P10275). Description: qHTS assay to identify small molecule antagonists of the androgen receptor (AR) signaling pathway (AID 743035; active = well fitted inhibition curve with a large enough effect in the signal ratio in the repeat runs, not every such curve was filed as active; the % refers to the signal ratio; note: potency is the fitted concentration of half-maximal effect). A digest of the protocol: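 Steps: seed AR-UAS-bla GripTite HEK293 cells, incubate 4 h at 37C; pin in test compound, then add agonist R1881; incubate 16 h at 37C; add LiveBLAzer B/G FRET substrate, 2 h at room temperature; read fluorescence.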
Androgen receptor (Homo sapiens), sequence (P10275 whole entry, looked up): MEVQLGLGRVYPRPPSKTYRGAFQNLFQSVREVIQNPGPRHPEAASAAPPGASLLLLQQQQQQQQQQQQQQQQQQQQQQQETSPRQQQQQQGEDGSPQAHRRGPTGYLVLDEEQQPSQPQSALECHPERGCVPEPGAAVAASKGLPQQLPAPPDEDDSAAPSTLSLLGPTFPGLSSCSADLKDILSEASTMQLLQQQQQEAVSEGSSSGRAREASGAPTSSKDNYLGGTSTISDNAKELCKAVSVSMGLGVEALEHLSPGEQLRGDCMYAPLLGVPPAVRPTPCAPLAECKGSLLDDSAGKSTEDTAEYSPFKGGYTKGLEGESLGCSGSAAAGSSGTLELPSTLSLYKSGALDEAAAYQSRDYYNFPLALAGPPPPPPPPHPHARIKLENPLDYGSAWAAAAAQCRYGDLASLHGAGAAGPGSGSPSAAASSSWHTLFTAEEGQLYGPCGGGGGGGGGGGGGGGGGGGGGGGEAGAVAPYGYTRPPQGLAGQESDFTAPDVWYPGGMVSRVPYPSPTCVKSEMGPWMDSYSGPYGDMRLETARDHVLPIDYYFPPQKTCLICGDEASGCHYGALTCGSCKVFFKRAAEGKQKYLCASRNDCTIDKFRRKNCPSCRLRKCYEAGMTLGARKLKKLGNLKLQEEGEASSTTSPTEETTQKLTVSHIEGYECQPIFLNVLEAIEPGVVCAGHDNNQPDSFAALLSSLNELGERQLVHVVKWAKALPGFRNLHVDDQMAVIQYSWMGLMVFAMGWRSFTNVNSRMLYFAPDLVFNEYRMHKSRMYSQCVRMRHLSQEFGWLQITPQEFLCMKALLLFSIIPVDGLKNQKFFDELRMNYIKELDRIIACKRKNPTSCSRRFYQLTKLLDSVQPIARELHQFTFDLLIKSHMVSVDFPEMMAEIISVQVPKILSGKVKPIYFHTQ

The target is the same in experiment [16]. Nature of the experiment: qHTS assay to identify small molecule agonists of the androgen receptor (AR) signaling pathway (AID 743036; active = well fitted activation curve with a large enough effect in the signal ratio in the repeat runs, with a control signal flat, not every such curve was filed as active; the % refers to the signal ratio; note: % is set by controls: 0 for no effect and ±100 for the full control effect). A digest of the protocol: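 Reporter line: GeneBLAzer AR-UAS-bla-GripTite (HEK293). Steps: plate cells, 4 h rest, add compounds, 16 h at 37C, add LiveBLAzer B/G substrate, 2 h at RT, read fluorescence.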
For experiment [17] the target is unchanged. Nature of the experiment: qHTS assay to identify small molecule agonists of the androgen receptor (AR) signaling pathway using the MDA cell line (AID 743040; note: % is set by controls: 0 for no effect and ±100 for the full control effect; nearly all actives have a fitted effect of over 20% in size). The method in brief: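 Stable MMTV-luciferase reporter in MDA-kb2 cells; note the promoter carries GR as well as AR response elements. 16 h compound treatment, 37C, 0% CO2; ONE-Glo luminescence endpoint.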

Experiment [18] has the same target. Nature of the experiment: qHTS assay to identify small molecule antagonists of the androgen receptor (AR) signaling pathway using the MDA cell line (AID 743042; note: nearly all actives have a fitted effect of over 55% in size; note: potency is the fitted concentration of half-maximal effect). The method in brief:
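Antagonist mode: compounds plus R1881 agonist added to MDA-kb2 AR-luc cells, incubated 16 h at 37C. Luciferase reporter luminescence quantified, with multiplexed CellTiter-Fluor readout for cell viability.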

A number with no mark means an inactive call. Results filed as inconclusive are left out. Activity calls are given as the source filed them. Unless noted, calls come from the whole dose curve; as a rule, active = well fitted curve in the direction sought with a large enough effect in the repeat runs; inconclusive = weak or mixed curves; inactive = no such curve, though single readings can be large; an effect the other way counts as inactive or inconclusive.
Tags give direction and shape of the fitted curve or compound fluorescence and quenching.

With `CCc1cccc(C)c1N(C(=O)CCl)[C@@H](C)COC`, the compound was called inactive in experiment [1], in experiment [3], in [4] and in experiment [5]. Besides, the Potency entry in [2], in [6], in experiment [7], in experiment [8], in [9] and in experiment [13] was “inactive” each time. Moreover, the Potency in experiment [10] was 13.7 µM (active); in experiment [11], 19.3 µM (active); in experiment [12], 30.6 µM (active).

In the case of `O=[N+]([O-])c1ccc(Cl)c(Cl)c1Cl`, the compound was called inactive in experiment [1], in [3], in [4] and in [5]. The Potency entry in experiment [2], in experiment [6], in experiment [7], in [8], in experiment [9] and in experiment [10] was “inactive” each time. The Potency result in [11], in [12], in [13] and in experiment [14] was “inactive” in each case.

On to `Fc1ccc(C(OCCN2CCN(CCCc3ccccc3)CC2)c2ccc(F)cc2)cc1`, for which the result in [1], in [3], in experiment [4], in [5], in experiment [16] and in experiment [17] was inactive. In addition, the Potency entry in experiment [2], in [6], in [7] and in experiment [8] was “inactive” each time. In addition, the Potency in [9] was 21.3 µM (active); in [10], 2.11 µM (active); in experiment [11], 2.11 µM (active); in experiment [12], 3.76 µM (active); in experiment [13], 21.3 µM (active); in experiment [15] it was 15.1 µM (active). Further, the figures for the Potency in [14] and in [18] were 21.1 µM (active) and 16.8 µM (active), respectively.

Turning to `Oc1ccc(Cl)c(Cl)c1`, the result in [1], in [3], in experiment [4] and in experiment [5] was inactive. Also, the Potency result in experiment [2], in [6], in [7], in experiment [8], in experiment [9] and in experiment [10] was “inactive” throughout. In addition, the Potency result in [11], in experiment [12], in experiment [13] and in experiment [14] was “inactive” each time.

For `O.O.O.O.O.O.O.O=S(=O)([O-])[O-].[Co+2]`, the call in experiment [1], in experiment [3], in [4] and in [5] was inactive. For the same compound, the Potency result in [2], in experiment [6], in experiment [7], in experiment [8], in [9] and in experiment [10] was “inactive” throughout. In addition, the Potency result in experiment [11], in experiment [12], in experiment [13] and in experiment [14] was “inactive” in each case.

For the compound `CCC[CH2][Sn]([CH2]CCC)([CH2]CCC)[O][Sn]([CH2]CCC)([CH2]CCC)[CH2]CCC`, the fluorescence, % of fluorescein in experiment [1] was 0.0128% [at 3.72 µM]. The fluorescence, % of fluorescent control was -0.0236% [at 3.72 µM] in experiment [2], 0.113% [at 3.72 µM] in [4], -0.0005% [at 3.72 µM] in [6] and 0.0007% [at 3.72 µM] in [8]. The activity change in [3] was 0.0175% [at 3.72 µM]; in experiment [17] it was -9.89% [at 8.47 µM]. Also, the fluorescence, % of Rose Bengal in [5] was 0.0071% [at 3.72 µM]. In addition, the fluorescence, % of fluorescein control in experiment [7] is -0.0002% [at 3.72 µM]. Besides, the Potency in [9] is 1.35 µM (active); in experiment [10] it was 0.336 µM (active); in experiment [11] it was 0.3 µM (active); in [12] it was 0.267 µM (active); in [13], 0.603 µM (active); in experiment [15], 0.427 µM (active). Besides, the Potency is 1.5 µM (active) in [14] and 0.844 µM (active) in experiment [18].

Turning to `O=S(=O)(O)F`, the result in experiment [1], in experiment [3], in experiment [4] and in [5] was inactive. For the same compound, the Potency entry in experiment [2], in experiment [6], in experiment [7], in experiment [8], in experiment [9] and in [10] was “inactive” throughout. The Potency result in experiment [11], in [12], in experiment [13] and in experiment [14] was “inactive” in each case.

As for `CCCCCCC[CH2][Sn]([Cl])([Cl])[CH2]CCCCCCC`, the compound was called inactive in [1], in [3], in experiment [4], in experiment [5] and in experiment [17]. Besides, the Potency entry in [2], in experiment [6], in experiment [7], in experiment [8], in experiment [10] and in experiment [11] was “inactive” in each case. For the same compound, the Potency entry in [12], in experiment [13], in experiment [14] and in experiment [18] was “inactive” in each case. For the same compound, the values for the Potency in experiment [9] and in experiment [15] were 54.9 µM (active) and 21.9 µM (active), respectively.

In the case of `N#CSCc1ccccc1`, the outcome in experiment [1], in [3], in [4] and in [5] was inactive. In addition, the Potency entry in experiment [2], in [6], in experiment [7], in [8], in experiment [9] and in [10] was “inactive” throughout. Besides, the Potency entry in experiment [11], in experiment [12], in experiment [13] and in [14] was “inactive” throughout.

In the case of `C=CC(=O)[O][Sn]([CH2]CCC)([CH2]CCC)[CH2]CCC`, the compound was called inactive in [1], in experiment [3], in [4], in [5] and in experiment [17]. The Potency result in experiment [2], in experiment [6], in experiment [7] and in [8] was “inactive” each time. For the same compound, the Potency in experiment [9] is 1.55 µM (active); in experiment [10], 0.864 µM (active); in [11], 0.864 µM (active); in experiment [12], 0.686 µM (active); in experiment [13] it was 1.23 µM (active); in experiment [14], 2.17 µM (active). The Potency in experiment [18] is 1.72 µM (active).

Turning to `CCn1cc[n+](C)c1` (tested in a mixture with another compound), the compound was called inactive in experiment [1], in experiment [3], in [4] and in experiment [5]. For the same compound, the Potency result in [2], in experiment [6], in experiment [7], in experiment [8], in experiment [9] and in experiment [10] was “inactive” each time. Further, the Potency entry in experiment [11], in experiment [12], in experiment [13] and in experiment [14] was “inactive” in each case.

For `CN(C)c1ccc(N)cc1`, the compound was classed as inactive in experiment [1], in experiment [3], in [4], in [5] and in experiment [16]. The Potency result in experiment [2], in experiment [6], in experiment [7], in experiment [8], in [9] and in experiment [18] was “inactive” each time. For the same compound, the Potency in [10] was 29.9 µM (active); in [11], 21.2 µM (active); in experiment [12] it was 26.6 µM (active); in [13], 42.6 µM (active); in experiment [15], 24 µM (active); in [14], 59.6 µM (active).

Regarding `CCCCn1cc[n+](C)c1` (tested in a mixture with another compound), the compound was classed as inactive in [1], in experiment [3], in [4] and in experiment [5]. The Potency entry in [2], in [6], in experiment [7], in [8], in experiment [9] and in [10] was “inactive” in each case. Moreover, the Potency result in experiment [11], in experiment [12], in experiment [13] and in [14] was “inactive” throughout.

As for `CN1CCc2cc3c(cc2C1O)OCO3` (centres undefined), the result in experiment [1], in [3], in [4] and in experiment [5] was inactive. The values for the Potency in experiment [2], in [6] and in [8] were 39.8 µM (active), 39.8 µM [fluorescent] (active) and 39.8 µM [fluorescent] (active), respectively. The Potency entry in experiment [7], in [9], in experiment [10], in experiment [11], in [12] and in experiment [13] was “inactive” each time.
